The results in this text go back to PubChem BioAssay (NCI).

About 79,000 compounds went through this panel and 15% of them were active in at least one assay; those are over-represented in the sample as a whole. A number with no mark means an inactive call. The source made the active and inactive calls. Cut-off read from the data, not from the text of the source: active = growth inhibition above about 70%; inactive = the rest.

The nature of the first assay: NCI Yeast Anticancer Drug Screen. Data for the bub3 strain (AID 167). To be noted: S. cerevisiae bub3 mutant strain, at 50.0 µM, active compounds read high. A digest of the protocol:
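Growth of a checkpoint-deficient yeast mutant is measured after compound exposure. Values represent inhibition relative to vehicle.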
As for `Cc1cccc2nc(-c3ccccc3)ccc12`, the growth inhibition was 4.95%.

For `C=CCCCCCCCCCO`, the growth inhibition was -18.4%.

As for `COc1ccc(-n2cc3c(=O)nccc-3c3ccccc32)cc1OC`, the growth inhibition is -18.6%.

For the molecule `FC(F)(F)c1ccc(C2ON=C(c3ccccc3)N2C23CC4CC(CC(C4)C2)C3)cc1` (stereo not given), the growth inhibition was -7.5%.

In the case of `Cc1ccccc1C(=O)OCCBr`, the growth inhibition is 8.2%.

In the case of `CC(C)(O)/C(=N/O)c1ccc(-c2ccccc2)cc1`, the growth inhibition was 9.35%.

Take `COC(=O)C1=C(C)NC(C)=C(C(=O)OC)C1c1cccc(N=O)c1`: the growth inhibition was 26.6%.

Consider `[O-][n+]1c2ccccc2nn1-c1ccccc1`, for which the growth inhibition was -7.2%.

For the molecule `O=C(CN1C(=O)c2cccc3c(Br)ccc(c23)C1=O)c1ccc(Cl)cc1`, the growth inhibition is 6.8%.

With `S=C(S)NCNC(=S)S.[Zn+2]`, the growth inhibition was 28.2%.

As for `O=C(O)CC1CCCNC1` (stereo not given), the growth inhibition is -16%.

In the case of `CC1CCN(C(=O)C(c2ccccc2)c2ccccc2)CC1`, the growth inhibition is 1.2%.

On to `C=C/C=C1\CCOC1=O`, for which the growth inhibition is 3.1%.

In the case of `Cc1ccc(C)c(NC(=O)C(=O)C(C#N)c2c(Cl)cccc2Cl)c1` (stereo not given), the growth inhibition was 6.35%.

Turning to `COc1ccc2c(O)cc(C(=O)O)c(-c3ccccc3)c2c1`, the growth inhibition was 5.05%.

`CCCC(CCC)C(=O)OCC(=O)c1ccc(-c2ccccc2)cc1`: the growth inhibition is 2.7%.

For `CCC(=C(C#N)C#N)c1cc(OC)c(OC)c(OC)c1`, the growth inhibition is -26.5%.

Regarding `CCCCC(SC(CC)(CC)C(N)=O)C(N)=O` (stereo not given), the growth inhibition was 8.7%.

In the case of `NC(=O)C1CC(I)C2CC1C(=O)O2` (stereo not given), the growth inhibition was 0.35%.

As for `O/N=C/c1ccccn1`, the growth inhibition was -9.5%.

Take `Nc1nc(Cl)nc(Cl)c1N`: the growth inhibition was -8.95%.

In the case of `Cc1ccc(C(=O)N/N=C/c2ccccc2Cl)cc1`, the growth inhibition was 34.9%.

In the case of `CCOC(=O)/C(C#N)=C/c1c[nH]c2ccccc12`, the growth inhibition was 19.3%.

Regarding `Nc1cccc(C(F)(F)F)c1N`, the growth inhibition was -13.6%.

Take `CCCCCCCCCCCCCCCCSc1ccncc1NN=O`: the growth inhibition is -3.8%.

`NC(C(=O)O)c1ccc(F)cc1` (stereo not given): the growth inhibition is 2.4%.

Regarding `CCOC(=O)CCC1(C(=O)OCC)CCCCC1=O` (stereo not given), the growth inhibition is -25.4%.

In the case of `CN(C)c1ccc(C2c3c(oc4ccccc4c3=O)Oc3oc4ccccc4c(=O)c32)cc1`, the growth inhibition was 0.35%.

For the molecule `C=C1CN(C2=NCCO2)C1`, the growth inhibition was -13.6%.

On to `CCOc1c(Cc2ccccc2)c(=O)n2c3ccccc3n3c(=O)n(C)c(=O)c1c23`, for which the growth inhibition was -12.8%.

Take `CCC(CC)(C1CCC(=O)CC1)C1CCC(=O)CC1`: the growth inhibition is 37.1%.

Regarding `COC1/C=C/OC2(C)Oc3c(C)c(O)c4c(O)c(c(/C=N/OC/C=C(\C)CCC=C(C)C)c(O)c4c3C2=O)NC(=O)C(C)=C/C=C/C(C)C(O)C(C)C(O)C(C)C(OC(C)=O)C1C` (stereo not given), the growth inhibition is -8.95%.

`COc1cccc(CN(CCc2cccc(OC)c2OC)C(=O)CN2CCOCC2)c1O`: the growth inhibition was 4.9%.

On to `O=S(=O)(Cl)C1c2ccccc2-c2ccccc21`, for which the growth inhibition was 23.2%.

Consider `O=C(/C=C/c1cccc(O)c1)c1ccccc1`, for which the growth inhibition was -5.6%.

As to `COc1ccc2[nH]c(=O)cc(C)c2c1`, the growth inhibition is 18.9%.

In the case of `ONC1=Nc2ccccc2C(=S)N2CSCC12` (stereo not given), the growth inhibition was -21.6%.

For `O=[N+]([O-])c1cccnc1Sc1ccccc1C1=NCCCN1`, the growth inhibition is -4.2%.

In the case of `CCCCCCCCCCCCCCCCCCCCCCCCCC`, the growth inhibition is -0.05%.

For `CC(=O)N1CCc2ccccc2C1C1NCCc2ccccc21` (stereo not given), the growth inhibition was 1.05%.

The nature of the next assay: NCI Yeast Anticancer Drug Screen. Data for the mlh1 rad18 strain (AID 175). Conditions: S. cerevisiae mlh1 rad18 strain growth inhibition; at 50.0 µM; active compounds read high. A digest of the protocol: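 Growth inhibition of the yeast strain was measured after compound exposure and expressed relative to vehicle-treated controls. The strain carries defined defects in DNA damage repair.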
For the molecule `Cc1cccc2nc(-c3ccccc3)ccc12`, the growth inhibition was 4%.

Turning to `C=CCCCCCCCCCO`, the growth inhibition was -1.8%.

As for `COc1ccc(-n2cc3c(=O)nccc-3c3ccccc32)cc1OC`, the growth inhibition was -0.6%.

For `FC(F)(F)c1ccc(C2ON=C(c3ccccc3)N2C23CC4CC(CC(C4)C2)C3)cc1` (stereo not given), the growth inhibition is 1.25%.

Take `Cc1ccccc1C(=O)OCCBr`: the growth inhibition is 2.9%.

On to `CC(C)(O)/C(=N/O)c1ccc(-c2ccccc2)cc1`, for which the growth inhibition is 10.8%.

As to `COC(=O)C1=C(C)NC(C)=C(C(=O)OC)C1c1cccc(N=O)c1`, the growth inhibition is 78.2% (active).

As to `[O-][n+]1c2ccccc2nn1-c1ccccc1`, the growth inhibition is -13.8%.

With `O=C(CN1C(=O)c2cccc3c(Br)ccc(c23)C1=O)c1ccc(Cl)cc1`, the growth inhibition was 13.6%.

For `S=C(S)NCNC(=S)S.[Zn+2]`, the growth inhibition was 29.4%.

In the case of `O=C(O)CC1CCCNC1` (stereo not given), the growth inhibition is -16.3%.

Turning to `CC1CCN(C(=O)C(c2ccccc2)c2ccccc2)CC1`, the growth inhibition is -4.75%.

With `C=C/C=C1\CCOC1=O`, the growth inhibition was -10.6%.

For the molecule `Cc1ccc(C)c(NC(=O)C(=O)C(C#N)c2c(Cl)cccc2Cl)c1` (stereo not given), the growth inhibition was 28.9%.

`COc1ccc2c(O)cc(C(=O)O)c(-c3ccccc3)c2c1`: the growth inhibition was -22.6%.

With `CCCC(CCC)C(=O)OCC(=O)c1ccc(-c2ccccc2)cc1`, the growth inhibition was -0.1%.

As to `CCC(=C(C#N)C#N)c1cc(OC)c(OC)c(OC)c1`, the growth inhibition was -13.8%.

Consider `CCCCC(SC(CC)(CC)C(N)=O)C(N)=O` (stereo not given), for which the growth inhibition was -5.6%.

On to `NC(=O)C1CC(I)C2CC1C(=O)O2` (stereo not given), for which the growth inhibition is -6.5%.

For the molecule `O/N=C/c1ccccn1`, the growth inhibition is 0%.

In the case of `Nc1nc(Cl)nc(Cl)c1N`, the growth inhibition is -2.95%.

With `Cc1ccc(C(=O)N/N=C/c2ccccc2Cl)cc1`, the growth inhibition is 26.6%.

For `CCOC(=O)/C(C#N)=C/c1c[nH]c2ccccc12`, the growth inhibition is 31.4%.

Regarding `Nc1cccc(C(F)(F)F)c1N`, the growth inhibition was 8.3%.

On to `CCCCCCCCCCCCCCCCSc1ccncc1NN=O`, for which the growth inhibition was 2.3%.

For the molecule `NC(C(=O)O)c1ccc(F)cc1` (stereo not given), the growth inhibition is 37.5%.

For `CCOC(=O)CCC1(C(=O)OCC)CCCCC1=O` (stereo not given), the growth inhibition was -23.1%.

With `CN(C)c1ccc(C2c3c(oc4ccccc4c3=O)Oc3oc4ccccc4c(=O)c32)cc1`, the growth inhibition was -17.5%.

Consider `C=C1CN(C2=NCCO2)C1`, for which the growth inhibition is 4.05%.

With `CCOc1c(Cc2ccccc2)c(=O)n2c3ccccc3n3c(=O)n(C)c(=O)c1c23`, the growth inhibition is -25%.

Take `CCC(CC)(C1CCC(=O)CC1)C1CCC(=O)CC1`: the growth inhibition is 13.6%.

In the case of `COC1/C=C/OC2(C)Oc3c(C)c(O)c4c(O)c(c(/C=N/OC/C=C(\C)CCC=C(C)C)c(O)c4c3C2=O)NC(=O)C(C)=C/C=C/C(C)C(O)C(C)C(O)C(C)C(OC(C)=O)C1C` (stereo not given), the growth inhibition was 30.4%.

Consider `COc1cccc(CN(CCc2cccc(OC)c2OC)C(=O)CN2CCOCC2)c1O`, for which the growth inhibition was -23.1%.

As for `O=S(=O)(Cl)C1c2ccccc2-c2ccccc21`, the growth inhibition was 23.4%.

Turning to `O=C(/C=C/c1cccc(O)c1)c1ccccc1`, the growth inhibition is 92% (active).

Consider `COc1ccc2[nH]c(=O)cc(C)c2c1`, for which the growth inhibition is -85.3%.

For `ONC1=Nc2ccccc2C(=S)N2CSCC12` (stereo not given), the growth inhibition is 15.9%.

In the case of `O=[N+]([O-])c1cccnc1Sc1ccccc1C1=NCCCN1`, the growth inhibition is -4.1%.

On to `CCCCCCCCCCCCCCCCCCCCCCCCCC`, for which the growth inhibition is 5.6%.

With `CC(=O)N1CCc2ccccc2C1C1NCCc2ccccc21` (stereo not given), the growth inhibition is 5.9%.
